Source: PubChem
Sampled rows, rich in hits. Any-hit rate of the full collection: about 22%.
LmPK inh – qHTS Assay for Inhibitors of Leishmania Mexicana Pyruvate Kinase (LmPK); Potency, µM (highest dose often 57.5 µM), without a hit: at the top dose activity change, negative = inhibition, most hits filed as inhibitors; Q27686; purified LmPK, Kinase-Glo ATP luminescence, 1 h; 290,000 compounds, 0.37% hits; note: potency is the fitted concentration of half-maximal effect; % is set by controls: 0 for no effect and ±100 for the full control effect
Target sequence (Q27686 whole entry, looked up): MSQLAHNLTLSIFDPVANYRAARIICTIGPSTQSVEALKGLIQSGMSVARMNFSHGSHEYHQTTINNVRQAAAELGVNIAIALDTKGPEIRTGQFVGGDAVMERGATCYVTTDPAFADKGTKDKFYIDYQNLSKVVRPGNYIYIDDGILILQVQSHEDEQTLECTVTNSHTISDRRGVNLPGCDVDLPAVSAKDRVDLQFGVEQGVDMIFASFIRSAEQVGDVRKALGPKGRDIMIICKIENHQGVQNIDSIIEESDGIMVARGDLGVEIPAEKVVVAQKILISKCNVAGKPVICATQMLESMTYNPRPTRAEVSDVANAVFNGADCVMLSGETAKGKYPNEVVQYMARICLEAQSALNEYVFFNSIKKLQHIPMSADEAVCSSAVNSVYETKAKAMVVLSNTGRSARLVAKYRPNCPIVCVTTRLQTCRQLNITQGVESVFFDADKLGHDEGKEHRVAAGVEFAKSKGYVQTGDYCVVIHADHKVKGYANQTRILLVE
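qHTS format; LmPK 0.1 nM; substrates PEP 0.5 mM and ADP 0.1 mM. One-hour room-temperature incubation, then coupled luciferase luminescence; 0.5 nM enzyme wells mark activation.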
Cycloheximide cs – Cycloheximide Counterscreen for Small Molecule Inhibitors of Shiga Toxin. max response, %. 300,000 compounds, 12% hits. cell reporter, cycloheximide protein synthesis inhibition counterscreen; in the data active = max response mostly above about 13%, no sharp cut-off; inactive = mostly below about 14%; note: read at 38.3 µM for the half of the compounds with a filed dose; 0% is about no effect
Pf growth 96h – Primary qHTS for delayed death inhibitors of the malarial parasite plastid, 96 hour incubation. P. falciparum luciferase reporter growth, 96 h. AID 504834, 2011. Potency, µM (titrated, usually from 28.7 µM), for the others: at the top dose activity change, negative = inhibition, hits mostly inhibitors. 320,000 compounds, 6.9% hits; note: potency is the fitted concentration of half-maximal effect; % is set by controls: 0 for no effect and ±100 for the full control effect
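Cell-based qHTS: luciferase-tagged P. falciparum in erythrocytes (2% hematocrit, 0.05% parasitemia final) incubated with compounds for 96 hours, 37 C, 5% CO2; luciferase detection reagent then added and luminescence measured.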
Shiga toxin inh – A qHTS for Small Molecule Inhibitors of Shiga Toxin; Vero cells, Shiga toxin protein synthesis inhibition reporter; inhibition, % at 38.7 µM; 290,000 compounds, 9.2% hits; in the data active = inhibition mostly above about 28%, no sharp cut-off; inactive = mostly below about 43%; note: 0% is about no effect
Pf growth 48h – Primary qHTS for delayed death inhibitors of the malarial parasite plastid, 48 hour incubation; P. falciparum luciferase growth in erythrocytes, 48 h; Potency, µM (titrated, usually from 28.7 µM), for the others: top-dose activity change, negative = inhibition, usual class: inhibitors; 310,000 compounds, 5.9% hits; note: potency is the fitted concentration of half-maximal effect; % is set by controls: 0 for no effect and ±100 for the full control effect
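Luminescence readout; reporter = integrated firefly luciferase in P. falciparum. RBC culture at 2% hematocrit, 0.1% parasitemia final, 37 C/5% CO2; decreased signal taken as growth inhibition.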
Active calls of the source: *; i = inactive; ? = inconclusive; . = not tested or not shown. Unless noted, calls come from the whole dose curve; as a rule, active = well fitted inhibition curve with a large enough effect; inconclusive = small, poorly fitted or top-dose-only effect, or another doubt; inactive = no such curve, though single readings can be large or run the other way.

SMILES | LmPK inh | Cycloheximide cs | Pf growth 96h | Shiga toxin inh | Pf growth 48h
CCCC(=O)Nc1nc(-c2ccc(OC)cc2)cs1 | -2.4% | 39.7* | . | 138.4* | 89.4%
Cc1ccc(Cn2ccc(NC(=O)c3cc(-c4ccccc4)on3)n2)cc1 | -16.5% | -1.7 | i | 30.8 | 9.28µM*
CS(=O)(=O)c1ccc2nc(NC(=O)Oc3ccccc3)sc2c1 | -2.0% | 8.0 | -8.9% | -1.3 | 35.3%
CCN(c1ccccc1)S(=O)(=O)c1nnc(NC(=O)c2ccccc2OC)s1 | 1.3% | -3.1 | 35.3% | -5.7 | -15.5%
S=c1[nH]ncn1/N=C/c1cccs1 | -10.6% | -1.5 | 22.5% | -6.8 | ?
Cn1c(N)c(C(=O)COC(=O)C2CCC(C(C)(C)C)CC2)c(=O)n(C)c1=O (stereo not given) | 5.7% | -0.8 | . | 32.0 | 13.1µM*
Cc1ccnc(NS(=O)(=O)c2ccc(NC(=O)C(C)(C)C)cc2)n1 | 1.6% | -2.2 | 48.1% | -1.5 | 1.85µM*
Nc1c(C(=O)Nc2cccc(F)c2)nnn1-c1ccc2c(c1)OCCO2 | -2.9% | 20.4* | 134.6% | 69.6* | 133.8%
Cc1c(NC(=O)CN2CCN(c3ccc(O)cc3)CC2)c(=O)n(-c2ccccc2)n1C | 0.3% | -1.4 | 6.57µM* | -12.7 | ?
Cc1cc(C)n(S(=O)(=O)c2ccc(Cl)cc2)n1 | 0.4% | -2.7 | ? | -5.9 | 14.0%
Cc1ccccc1NC(=O)c1ccc(NC(=O)C2CCCO2)cc1 (stereo not given) | -5.2% | -2.9 | -12.7% | 41.0 | 26.6%
Clc1cccc(Cl)c1Cn1cnc2c(NCc3ccco3)ncnc21 | 3.1% | -6.2 | . | -18.6 | -9.4%
O=C(CCSc1ccccn1)Nc1ccc(Br)cc1 | 2.0% | 49.1* | 182.9% | 101.4* | 164.1%
COc1ccccc1Oc1ncnc2c1cnn2-c1ccccc1 | -3.0% | 42.9* | 195.7% | 116.8* | 83.2%
Cn1c(-c2ccc(Br)cc2)cnc1NCc1ccc(C#N)cc1 | -4.6% | -2.7 | ? | -10.9 | ?
COCc1cc(C)nc(N/N=C/c2ccc(Cl)c(Cl)c2)c1C#N | 0.2% | -3.0 | 40.3% | -5.7 | 1.1%
O=C(c1cccn2c(=O)c3ccc(Cl)cc3nc12)N1CCN(Cc2ccc3c(c2)OCO3)CC1 | -2.9% | -2.7 | 7.38µM* | -18.3 | 0.4%
CC(=O)C1=C(c2ccc(Br)cc2)C(=O)c2ccccc2C1=O | 1.2% | 17.1 | ? | 27.4 | ?
O=C(Nc1nccs1)c1cccnc1 | -1.2% | 1.8 | ? | -11.4 | 45.4%
COc1ccc(C2=NOC(C(=O)Nc3cc(Br)ccc3O)C2)cc1OC (stereo not given) | 0.1% | -2.5 | 1.8% | -3.2 | 14.7µM*
COc1ccc(-c2csc(N(CC3CCCO3)C(=O)c3cccs3)n2)cc1 (stereo not given) | 11.7% | 2.6 | -3.8% | 20.0 | .
Cc1ccc(N2C(=O)N3[C@H](c4cccc(C)c4)[C@@H]4C(=O)N(Cc5ccccc5)C(=O)[C@@H]4[C@]3(C)C2=O)cc1 | . | . | -6.0% | . | ?
CCCn1c(=O)c(C(=O)Nc2cccc(C)c2)c(O)c2ccccc21 | -1.5% | 14.0 | 15.2% | 23.3 | 4.4%
O=C(CCN1C(=O)/C(=C\c2ccc(F)cc2)SC1=S)Nc1ccc(O)cc1 | -4.9% | -2.5 | 35.4% | 25.9 | 12.6%
O=C(Nc1ccc2c(c1)OCO2)c1cc(-c2ccc(O)cc2)on1 | -3.6% | 39.5* | 17.9% | 106.0* | 71.2%
SMILES | LmPK inh | Cycloheximide cs | Pf growth 96h | Shiga toxin inh | Pf growth 48h
O=C(CCN1C(=O)/C(=C\C=C\c2ccccc2)SC1=S)Nc1cccc(C(=O)O)c1 | 5.9% | -3.8 | ? | -12.7 | 39.0%
COc1cccc(C2=NOC(C(=O)Nc3ccc(C(C)=O)cc3)C2)c1 (stereo not given) | 0.9% | 47.8* | 15.4% | 53.5* | -20.5%
Cc1ccc2oc(C(=O)N3CCCCCC3)c(C)c2c1 | -1.4% | 70.6* | 13.1µM* | 110.1* | -20.2%
Cc1ccc(S(=O)(=O)Nc2c(C)[nH]c(=O)[nH]c2=O)cc1C | -0.8% | -6.8 | 2.62µM* | -8.2 | -1.4%
O=C(Nc1ccc(Cl)c(C(F)(F)F)c1)c1ccco1 | 2.1% | 12.8* | 0.2% | 25.3 | 34.2%
COc1cccc(C(=O)NNc2c3ccccc3nc3ccccc23)c1 | -4.9% | -2.5 | 11.7µM* | -4.4 | ?
OC(CNCc1ccncc1)c1ccccc1 (stereo not given) | 0.2% | -3.0 | -25.4% | -5.5 | 35.3%
Cc1ccccc1CC1(CO)CCCN(C(=O)CCC(=O)c2ccccc2)C1 (stereo not given) | 1.7% | 1.0 | 0.9% | 19.3 | 11.2%
CCn1c(CN2CCN(c3ccc(OC)cc3)CC2)nc2cc(S(=O)(=O)N(C)C)ccc21 | -0.3% | 0.5 | ? | -4.6 | ?
CCN(CC)C(=O)Oc1ccc2c(=O)c(-c3ccccc3)coc2c1 | -18.8% | 50.3* | . | 84.8* | 85.2%
CC(NC(=O)[C@H](Cc1c[nH]c2ccccc12)NC(=O)[C@@H]1Cc2ccccc2CN1)c1ccccc1 (stereo not given in full) | 0.4% | -2.1 | ? | -10.2 | ?
CC(C)(C)c1ccc(-c2nc(C#N)c(NCCCn3ccnc3)o2)cc1 | 5.8% | 9.2 | 8.28µM* | 10.3 | ?
O=C(c1cccc(NS(=O)(=O)c2ccc(F)c(F)c2)c1)N1CCN(Cc2ccccc2)CC1 | 1.9% | -2.1 | -29.0% | 7.3 | -16.0%
C[C@H]1CC[C@H]2C(=O)N3[C@H](c4ccccc4Br)[C@@H](C)CC[C@H]3C(=O)N2[C@@H]1c1ccccc1Br | -1.2% | -2.2 | 5.22µM* | -6.6 | ?
COc1ccc(CCNC(=O)C2CC(c3cccc([N+](=O)[O-])c3)=NO2)cc1 (stereo not given) | -7.7% | 47.4* | -12.1% | 160.5* | 25.2%
CCC1=C2CC[C@H]3C(=O)N(c4ccccc4)C(=O)[C@H]3[C@H]2[C@@]2(C)C(=NCC(=O)OC)OC(=O)N2C1=O | -1.9% | -7.7 | 0.0% | 5.8 | 34.6%
COc1ccc(NC(=S)NC2CCCCCC2)c(OC)c1 | 1.3% | -10.4 | 2.6% | 47.7* | ?
O=c1[nH]c2ccccc2c(O)c1O | -23.6% | 0.5 | 10.4µM* | -8.7 | 13.1µM*
COc1ccc(N2CCN(C3CCCN(Cc4ccc(F)cc4Cl)C3)CC2)cc1 (stereo not given) | -0.5% | -0.6 | ? | -4.3 | ?
CCNC(=O)CC1C(=O)N(c2ccc(F)cc2)C(=S)N1CCc1ccncc1 (stereo not given) | 0.5% | 12.9 | ? | -11.2 | 13.1µM*
COc1ccc(OC)c(-c2cc(C(=O)Nc3c(C)nn(Cc4ccccc4Cl)c3C)no2)c1 | 0.3% | 1.8 | 88.1% | -8.1 | 13.1µM*
Cc1cc(C)cc(NC(=O)[C@H](Cc2c[nH]c3ccccc23)NC(=O)[C@@H]2Cc3ccccc3CN2)c1 | -8.2% | -2.3 | ? | -6.0 | 9.28µM*
Cc1cc(NC(=O)c2cccc(S(=O)(=O)N3CCCCC3)c2)no1 | -3.1% | 9.3* | 20.6% | 10.7 | ?
COc1ccccc1C(=O)NN(C)C1=NS(=O)(=O)c2ccccc21 | 0.6% | -2.8 | ? | -8.6 | 4.9%
CSc1snnc1-c1ccccc1 | -2.2% | 3.1 | 11.3% | -1.1 | ?
O=C(Cc1noc2ccccc12)Nc1ccc(Cl)cc1 | -2.1% | 35.0* | 35.0% | 21.8 | 40.5%
